High-throughput results: PubChem, several laboratories
Hits are enriched below; roughly 3.4% of the tested compounds scored in any of these assays.
NF-kB neuron act = raises NF-kB expression in human neuronal cells. NF-kB reporter expression; hits give high values. fold change at 12.5 µM. 190,000 tested, 1.6% active; in the data active = fold change above about 3.3
hcDAF-12 act = activates DAF-12 receptor from parasite H. contortus. activation, % at 6.8 µM. 370,000 tested, 1.4% active. HEK293 hcDAF-12 lit1-tk-luc reporter, luminescence; 0% DMSO, 100% Δ7-dafachronic acid;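 active = activation above the mean of all tested compounds plus 3 SD, cut at about 5.5% in these data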;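 note: 100% = response to 3 µM Δ7-dafachronic acid high control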
ssDAF12 agonist = activators of S. stercoralis DAF-12 nuclear receptor; HEK293 ssDAF-12/GRIP1 lit1-tk-luc reporter, luminescence; % of 3 µM dafachronic acid response; activation, % at 6.8 µM; 370,000 tested, 1% active;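 active = activation above the mean over all tested compounds plus 3 SD, cut at about 0.9% in these data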;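 note: 0% = DMSO-only wells and 100% = 3 µM delta7-dafachronic acid wells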
APP 5'UTR act = APP 5'UTR luciferase reporter activation; SH-SY5Y APP 5'UTR luciferase reporter, luminescence; zero percent = DMSO vehicle wells; 190,000 tested, 1% active; activation, % at 2 µM;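 active = activation above a set limit, based on mean plus 3 SD of controls, cut at about 140% in these data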
hgDAF12 agonist = activates the H. glycines DAF-12 receptor ligand-binding domain; HEK293 GAL4-hgDAF12 UAS-luciferase reporter, agonist luminescence; normalized to butyrate control; activation, % at 6.8 µM; 370,000 tested, 1.8% active; AID 687014;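 active = activation above a cutoff set at the mean of all screened compounds plus 3 SD, cut at about 10% in these data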;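 note: 0% = DMSO wells and 100% = sodium butyrate wells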
* hit, by the source's call; x = no result shown.

SMILES	NF-kB neuron act	hcDAF-12 act	ssDAF12 agonist	APP 5'UTR act	hgDAF12 agonist
Cc1cc(/C=C(\C#N)C(=O)NCc2cccs2)c(C)n1-c1ccccc1F	1.2	4	1.1*	115	7
COC(=O)C1=C(C)NC(C)=C(C(=O)OC)C1c1ccc2ccccc2n1	0.93	1	0	x	-1
OC(c1ccc(Cl)cc1)C(O)c1nc2ccccc2[nH]1 (stereo not drawn)	1.1	0	-2	-5	2
CCn1c2ccc(F)cc2c2nc3ccccc3nc21	1.4	1	-1	16	2
COC(=O)c1ccc(NC(=O)c2ccc3nccnc3c2)cc1	x	-3	-1	x	3
COc1ccc(/C=N/NC(=O)CN2CCCc3ccccc32)c(OC)c1	x	5.8*	0	x	1
Cc1cccc2c1N(CCOc1ccccc1Cl)C(=O)C2=O	3.7*	-1	-1	-8	-2
Fc1ccc2cc(-c3ccsc3)ncc2c1	x	4	0	x	9
Cc1cnc(NC(=O)CC2CCCC2)s1	1.9	3	-1	41	11*
COC(=O)C1CN(Cc2cn(CCC3OCCO3)nn2)CCS(=O)(=O)N1Cc1ccccc1 (stereo not drawn)	x	0	-2	x	4
O=C(NCCCN1CCOCC1)c1ccccc1N1C(=O)[C@@H]2Cc3c([nH]c4ccccc34)C(c3ccccc3)N2C1=O (stereo partly drawn)	x	5.8*	0	x	4
COC(=O)c1ccc(CSc2nc(N)cc(N)n2)cc1	1.4	-1	-1	19	2
COc1ccc(Cl)cc1S(=O)(=O)N1CCCc2ccccc21	x	-1	0	x	0
Cc1ccc(-c2cc(C(=O)Nc3c(C)n(C)n(-c4ccccc4)c3=O)[nH]n2)c(O)c1	0.69	-2	-2	6	-1
CC(C)(C)c1nnc(NC(=O)c2cccs2)s1	3.4*	2	0	68	10
C=CCOc1ccc(/C=C/C(C)=N\O)cc1	4.2*	3	0	92	9
Cc1ccc(C(=O)Nc2cc(Cl)ccc2OC(=O)c2ccc(C)cc2)cc1	4.1*	5	0	78	8
Cc1ccccc1-c1nc(-c2ccc(NC(=O)c3ccc(Br)o3)cc2)no1	2.1	1	-1	29	6
Cc1nc(NC(=O)c2cc3c(s2)CCCCC3)sc1C(=O)N(C)C	2.4	0	-1	27	7
NNC(=O)c1ccc2c(c1)S(=O)(=O)NNC2=O	1.1	2	0	20	11*
CC1(C)C=C2C(N(CC3CC3)C(=N)N2C(=O)OCc2ccccc2)n2c(=O)n(-c3ccccc3)c(=O)n21 (stereo not drawn)	x	1	-1	x	-1
CCOC(=O)c1ccc(Nc2nc(=O)c3cccnc3s2)cc1	4.1*	-1	-1	19	2
O=C(CN1CCc2ccccc2C1)Nc1ccc(F)cc1	x	-1	-1	x	1
COc1ccc(C)cc1Nc1n[n+](-c2ccccc2)c(-c2ccc(SC)cc2)s1	x	2	0	x	12*
COc1ccc(S(=O)(=O)NCC(=O)N2CCN(c3ccccn3)CC2)c(OC)c1	x	-4	-1	x	-3
SMILES	NF-kB neuron act	hcDAF-12 act	ssDAF12 agonist	APP 5'UTR act	hgDAF12 agonist
CCCC(=O)OC12CCCN(C1)/C(=C/c1ccc(OC)cc1)C2 (stereo not drawn)	x	0	0	x	-3
Cc1ccc(NC(=O)c2cc(N3C(=O)C=CC3=O)ccc2Cl)cc1C	1.3	1	0	-45	11*
O=C(O)c1cc(S(=O)(=O)NC(Cc2c[nH]c3ccccc23)C(=O)O)ccc1Cl (stereo not drawn)	x	5.9*	0.9*	x	2
CSc1nc(N)n2nccc2n1	x	6.2*	-1	x	0
O=C(NNc1nc2ccccc2nc1C(F)(F)F)c1ccccc1	0.97	-1	-1	9	-1
CCn1cc(C(=O)N2CCc3ccccc32)c(=O)c2cc(S(=O)(=O)N3CCOCC3)ccc21	0.88	5.9*	0	12	4
C[C@@H]1COc2cc(Br)ccc2S(=O)(=O)N1Cc1cn(Cc2ccccc2)nn1	x	-1	-1	x	0
COC(=O)c1sccc1NC(=O)Nc1ccc(Cl)c(Cl)c1	2.4	4	0	16	11*
Cc1ccc(C(=O)Nc2cccc(C(=O)O)c2)cc1	5.3*	2	0	-35	10
COC(=O)[C@]12C[C@H](CC(=O)NCc3ccc(C)o3)C(=O)N(Cc3ccc(Cl)cc3Cl)C1=C[C@H](C1CCCC1)O[C@@H]2C	x	-1	0	x	2
CC1=NN(c2ccccc2C)C(=O)C1	x	0	1.9*	x	0
